# In paper PMC11062922 (Nature Chemical Biology, 2023):
# Where two headings read alike, the source gives them in different places.
# Assays:
# Set-up in all cases: species or system human, MV4-11 + K-562 + COLO205 + SK-N-BE2 + OVCAR-8
# ACVR1B = settings: read-out: apparent Kd, n = 1
# MAPK14 = settings: read-out: apparent Kd, n = 1
# ACVR1 = settings: read-out: apparent Kd, n = 1
# AKT2 = settings: read-out: apparent Kd, n = 1
# CSK = settings: read-out: apparent Kd, n = 1
# CSNK2A1;CSNK2A3 = settings: read-out: apparent Kd; compound concentrations: 100 nM and 1000 nM (sheet 'Samples'), CATDS: 2.30931474147829E-2; n = 1
# SRC = settings: read-out: apparent Kd; compound concentrations: 100 nM and 1000 nM (sheet 'Samples'), CATDS: 2.9038399213399499E-2; n = 1
# DDR1 = settings: read-out: apparent Kd, n = 1
# SIK2 = settings: read-out: apparent Kd; compound concentrations:100 nM and 1000 nM (sheet 'Samples'); n = 1
# ZAK = settings: read-out: apparent Kd; compound concentrations:100 nM and 1000 nM (sheet 'Samples'); n = 1
# CDK16 = settings: read-out: apparent Kd, n = 1
# DYRK1A = settings: read-out: apparent Kd; compound concentrations:100 nM and 1000 nM (sheet 'Samples'); n = 1
# FLT3 = settings: read-out: apparent Kd, n = 1
# BTK = settings: read-out: apparent Kd; compound concentrations:100 nM and 1000 nM (sheet 'Samples'); n = 1
# MAP2K5 = settings: read-out: apparent Kd, n = 1
# AURKB = settings: read-out: apparent Kd; compound concentrations:100 nM and 1000 nM (sheet 'Samples'); n = 1
# EPHA1 = settings: read-out: apparent Kd; compound concentrations:100 nM and 1000 nM (sheet 'Samples'); n = 1
# ACAD8 = settings: read-out: apparent Kd, n = 1
# [1] = compound concentrations:100 nM and 1000 nM (sheet 'Samples')
compound,measurement,setting,value
COc1ccc(-c2nc3n(c2-c2ccncc2)CCC3)cc1.COc1ccc(-c2nc3n(c2-c2ccncc2)CCC3)cc1.O=S(=O)(O)O.O=S(=O)(O)O [SKF-104493-B2],potency estimated from few doses,"ACVR1B; compound concentrations: 100 nM and 1000 nM (sheet 'Samples'), CATDS: 0.14344642008730599",1.03 µM
same,potency estimated from few doses,"MAPK14; compound concentrations: 100 nM and 1000 nM (sheet 'Samples'), CATDS: 0.181046976908248",0.687 µM
CS(=O)(=O)c1ccc(-c2cnc(N)c(C(=O)Nc3ccccc3)n2)cc1 [VE-821],potency estimated from few doses,"ACVR1; compound concentrations: 100 nM and 1000 nM (sheet 'Samples'), CATDS: 0.23402364017956601",0.475 µM
O=S(=O)(CCOCc1ccc(-c2ccc3ncnc(Nc4ccc(OCc5cccc(F)c5)c(Cl)c4)c3c2)o1)c1ccccc1 [GW615311X],potency estimated from few doses,"ACVR1B; compound concentrations: 100 nM and 1000 nM (sheet 'Samples'), CATDS: 3.6359113991721197E-2",0.818 µM
same,potency estimated from few doses,"ACVR1; compound concentrations: 100 nM and 1000 nM (sheet 'Samples'), CATDS: 2.7247604336379499E-2",1.43 µM
same,potency estimated from few doses,"AKT2; compound concentrations: 100 nM and 1000 nM (sheet 'Samples'), CATDS: 2.19467490651379E-2",2.45 µM
same,potency estimated from few doses,"CSK; compound concentrations: 100 nM and 1000 nM (sheet 'Samples'), CATDS: 2.6624527430589399E-2",1.51 µM
same,potency estimated from few doses,CSNK2A1;CSNK2A3,2.13 µM
same,potency estimated from few doses,"MAPK14; compound concentrations: 100 nM and 1000 nM (sheet 'Samples'), CATDS: 2.8626143180457999E-2",1.29 µM
same,potency estimated from few doses,SRC,1.25 µM
Fc1ccc(-c2c(-c3ccncc3)[nH]c3nccnc23)cc1 [RO1155697-000],potency estimated from few doses,ACVR1B; [1],0.711 µM
same,potency estimated from few doses,DDR1; [1],1.01 µM
same,potency estimated from few doses,"MAPK14; compound concentrations: 100 nM and 1000 nM (sheet 'Samples'), CATDS: 5.8125054995699497E-2",0.449 µM
COc1cccc(-c2c[nH]c3c(N/N=C/c4ccncc4)ncnc23)c1 [GW814408X],potency estimated from few doses,ACVR1; [1],1.37 µM
same,potency estimated from few doses,SIK2,1.18 µM
same,potency estimated from few doses,ZAK,1.54 µM
N#Cc1cccc(Nc2nccc(-c3cnn4ncccc34)n2)c1 [GW778894X],potency estimated from few doses,CDK16; [1],0.013 µM
same,potency estimated from few doses,DYRK1A,0.0359 µM
same,potency estimated from few doses,FLT3; [1],0.137 µM
Nc1nc(N)c2nc(-c3ccccc3)[nH]c2n1 [SKF-12778],potency estimated from few doses,AKT2; [1],1.57 µM
same,potency estimated from few doses,BTK,1.33 µM
same,potency estimated from few doses,FLT3; [1],1.07 µM
same,potency estimated from few doses,MAPK14; [1],0.973 µM
CC(=O)c1c(-c2ccncc2)[nH]c(-c2ccncc2)c1C [GW493036X],potency estimated from few doses,DYRK1A,0.0537 µM
COc1cc2ncn(-c3cc(OCc4cccs4)c(C(N)=O)s3)c2cc1OC [GSK312948A],potency estimated from few doses,MAP2K5; [1],0.461 µM
CNc1nccc(-c2c(-c3ccc(F)cc3)ncn2C2CCN(C)CC2)n1 [SB-222903],potency estimated from few doses,DDR1; [1],0.348 µM
same,potency estimated from few doses,"MAPK14; compound concentrations: 100 nM and 1000 nM (sheet 'Samples'), CATDS: 0.13479921836841699",0.0299 µM
Cl.Cn1c(=O)c(Cc2ccc(F)cc2F)cc2cnc(NC3CCOCC3)nc21 [RO3308757-001],potency estimated from few doses,MAPK14; [1],0.442 µM
same,potency estimated from few doses,SIK2,0.812 µM
Cn1cc(-c2cnc(N)c3c(-c4ccc5c(c4)CCN5C(=O)Cc4ccccc4)csc23)cn1 [GSK2593074A],potency estimated from few doses,AURKB,0.692 µM
same,potency estimated from few doses,MAP2K5; [1],0.979 µM
CC(C)c1nc(-c2ccc(F)c(NS(=O)(=O)c3c(F)cccc3F)c2)c(-c2ccnc(Nc3ccc(N4CCOCC4)nc3)n2)s1 [GSK1804250A],potency estimated from few doses,CDK16; [1],1.89 µM
same,potency estimated from few doses,CSK; [1],0.442 µM
same,potency estimated from few doses,EPHA1,0.548 µM
same,potency estimated from few doses,ZAK,1.41 µM
CS(=O)(=O)c1ccc(-c2nc3n(c2-c2ccncc2)CCC3)cc1 [SKF-105942],potency estimated from few doses,"ACAD8; compound concentrations: 100 nM and 1000 nM (sheet 'Samples'), CATDS: 0.13672361229607899",1.4 µM
same,potency estimated from few doses,"AKT2; compound concentrations: 100 nM and 1000 nM (sheet 'Samples'), CATDS: 0.110414115877762",2.47 µM
Clc1ccc(-c2nn3ncccc3c2-c2ccnc(Nc3ccccc3)n2)cc1 [GW829055X],potency estimated from few doses,"ACAD8; compound concentrations: 100 nM and 1000 nM (sheet 'Samples'), CATDS: 3.9352617982793499E-2",1.22 µM
same,potency estimated from few doses,"AKT2; compound concentrations: 100 nM and 1000 nM (sheet 'Samples'), CATDS: 4.03721310315426E-2",1.15 µM
Cc1ccc(-n2nc(C(C)(C)C)cc2NC(=O)Nc2ccc(OCCN3CCOCC3)cc2)cc1 [BIRB0876BS],potency estimated from few doses,ACAD8; [1],2.1 µM
same,potency estimated from few doses,DDR1; [1],0.607 µM
Fc1cccc(COc2ccc(Nc3ncncc3C#Cc3ccccc3)cc2Cl)c1 [GW651576X],potency estimated from few doses,"ACAD8; compound concentrations: 100 nM and 1000 nM (sheet 'Samples'), CATDS: 5.0604868868818903E-2",1.74 µM
NC(=O)c1cccnc1COc1cc(-c2ccc(N3CCOCC3)nc2)cc2ncccc12 [BI01125081],potency estimated from few doses,ACAD8; [1],1.93 µM
Nc1c(C(=O)c2ccccc2)cnn1-c1ccc(F)cc1 [RO1151246-000],potency estimated from few doses,ACAD8; [1],1.76 µM
same,potency estimated from few doses,AKT2; [1],1.8 µM
same,potency estimated from few doses,"MAPK14; compound concentrations: 100 nM and 1000 nM (sheet 'Samples'), CATDS: 4.1752144248388801E-2",1.63 µM
COc1ccc(-c2nn3ncccc3c2-c2ccnc(Nc3ccc4c(c3)OCCO4)n2)cc1 [GW827106X],potency estimated from few doses,"ACVR1B; compound concentrations: 100 nM and 1000 nM (sheet 'Samples'), CATDS: 6.5023219002079705E-2",0.849 µM
same,potency estimated from few doses,"DDR1; compound concentrations: 100 nM and 1000 nM (sheet 'Samples'), CATDS: 9.2725066561010094E-2",0.461 µM
same,potency estimated from few doses,"MAPK14; compound concentrations: 100 nM and 1000 nM (sheet 'Samples'), CATDS: 7.81285273726149E-2",0.61 µM
CCS(=O)(=O)c1ccc(OC)c(Nc2ncc(-c3cccc(F)c3)o2)c1 [GW621970X_KCGS],potency estimated from few doses,ACAD8; [1],2.33 µM
same,potency estimated from few doses,DYRK1A,1.66 µM
Fc1ccc(-c2ncn(C3CCNCC3)c2-c2ccnc(Oc3ccc4c(c3)OCO4)n2)cc1 [SB-250715],potency estimated from few doses,ACAD8; [1],1.57 µM
same,potency estimated from few doses,AKT2; [1],1.36 µM
same,potency estimated from few doses,CDK16; [1],2.36 µM
same,potency estimated from few doses,MAPK14; [1],0.0107 µM
NS(=O)(=O)c1cccc(-c2ccc3nccc(-c4cccc(S(N)(=O)=O)c4)c3c2)c1 [GW867253X],potency estimated from few doses,"ACAD8; compound concentrations: 100 nM and 1000 nM (sheet 'Samples'), CATDS: 0.48469015722886899",2.11 µM
Cl.Oc1ccc2ncnc(Nc3ccc(OCc4ccccc4)cc3)c2c1 [GI262866A],potency estimated from few doses,MAPK14; [1],0.77 µM
Cn1cc(C2=C(c3ccccc3[N+](=O)[O-])C(=O)NC2=O)c2ccccc21 [RO0317753-000],potency estimated from few doses,"CDK16; compound concentrations: 100 nM and 1000 nM (sheet 'Samples'), CATDS: 7.8370889513180206E-2",1.34 µM
COc1ccc(Nc2nccc(N3CCC(NC(=O)Nc4cccc(OC)c4)C3)n2)cc1 (centres unmarked) [GSK1379742A],potency estimated from few doses,"ACAD8; compound concentrations: 100 nM and 1000 nM (sheet 'Samples'), CATDS: 0.11167502777980801",2.09 µM
COc1ccc(COc2ccc(Cc3cnc(N)nc3N)cc2OC)cc1 [GW632580X],potency estimated from few doses,ACAD8; [1],1.64 µM
COc1cc(N2CCN(C(C)C)CC2)ccc1Nc1nc(Nc2cccc(F)c2C(=O)O)c2cc[nH]c2n1 [GSK1819799A],potency estimated from few doses,"AKT2; compound concentrations: 100 nM and 1000 nM (sheet 'Samples'), CATDS: 4.3054850332127297E-2",1.95 µM
COc1ccc(C2=C(c3cn(C)c4ccccc34)C(=O)NC2=O)cc1OC [RO3206363-000],potency estimated from few doses,"AKT2; compound concentrations: 100 nM and 1000 nM (sheet 'Samples'), CATDS: 8.3129465265060903E-2",0.149 µM
O=C1Nc2ccc(F)cc2/C1=C/c1ccc[nH]1 [RO0272148-000],potency estimated from few doses,"FLT3; compound concentrations: 100 nM and 1000 nM (sheet 'Samples'), CATDS: 0.86450810261160804",0.0985 µM
COc1ccccc1C(=O)c1cnc(NC2CCN(S(C)(=O)=O)CC2)nc1N [RO4514610-000],potency estimated from few doses,CDK16; [1],0.721 µM
Cc1ccc(NC(=O)Nc2ccccc2)cc1-c1ccc(C(=O)Nc2ccncc2)cc1 [GSK1398471A],potency estimated from few doses,"ACAD8; compound concentrations: 100 nM and 1000 nM (sheet 'Samples'), CATDS: 9.6825044114723993E-2",2.18 µM
same,potency estimated from few doses,"MAP2K5; compound concentrations: 100 nM and 1000 nM (sheet 'Samples'), CATDS: 9.4548103744077197E-2",2.35 µM
COc1cc(F)c(F)c(F)c1C(=O)c1cnc(NC2CCN(S(C)(=O)=O)CC2)nc1N [RO4600703-000],potency estimated from few doses,CDK16; [1],0.051 µM
CN(C)CCOc1ccc(-c2cc(-c3ccc4c(c3)CCC4=NO)c(-c3ccncc3)o2)cc1.Cl [SB-682330-A],potency estimated from few doses,"ACVR1B; compound concentrations: 100 nM and 1000 nM (sheet 'Samples'), CATDS: 0.32185082744978499",1.13 µM
